Experimental data reported in PubChem BioAssay (NCATS).
Records with an inconclusive call do not appear. Entries that show only a call come without a potency. Values without a mark were called inactive. Active and inactive are the calls of the source. Calls come from the whole dose curve; as a rule, active = well fitted curve in the direction sought with a large enough effect; inconclusive = small, poorly fitted or top-dose-only effect, or another doubt; inactive = no such curve, though single readings can be large; an effect the other way counts as inactive or inconclusive.

Legend:
[1] = biological target: Rap guanine nucleotide exchange factor 3 (Homo sapiens) (UniProt O95398); assay: Confirmatory qHTS for antagonist of cAMP-regulated guanine nucleotide exchange factor 3 (EPAC1) (AID 1645880); note: nearly all actives have a fitted effect of over 55% in size; note: potency is the fitted concentration of half-maximal effect
Rap guanine nucleotide exchange factor 3 (Homo sapiens), sequence (O95398 whole entry, looked up): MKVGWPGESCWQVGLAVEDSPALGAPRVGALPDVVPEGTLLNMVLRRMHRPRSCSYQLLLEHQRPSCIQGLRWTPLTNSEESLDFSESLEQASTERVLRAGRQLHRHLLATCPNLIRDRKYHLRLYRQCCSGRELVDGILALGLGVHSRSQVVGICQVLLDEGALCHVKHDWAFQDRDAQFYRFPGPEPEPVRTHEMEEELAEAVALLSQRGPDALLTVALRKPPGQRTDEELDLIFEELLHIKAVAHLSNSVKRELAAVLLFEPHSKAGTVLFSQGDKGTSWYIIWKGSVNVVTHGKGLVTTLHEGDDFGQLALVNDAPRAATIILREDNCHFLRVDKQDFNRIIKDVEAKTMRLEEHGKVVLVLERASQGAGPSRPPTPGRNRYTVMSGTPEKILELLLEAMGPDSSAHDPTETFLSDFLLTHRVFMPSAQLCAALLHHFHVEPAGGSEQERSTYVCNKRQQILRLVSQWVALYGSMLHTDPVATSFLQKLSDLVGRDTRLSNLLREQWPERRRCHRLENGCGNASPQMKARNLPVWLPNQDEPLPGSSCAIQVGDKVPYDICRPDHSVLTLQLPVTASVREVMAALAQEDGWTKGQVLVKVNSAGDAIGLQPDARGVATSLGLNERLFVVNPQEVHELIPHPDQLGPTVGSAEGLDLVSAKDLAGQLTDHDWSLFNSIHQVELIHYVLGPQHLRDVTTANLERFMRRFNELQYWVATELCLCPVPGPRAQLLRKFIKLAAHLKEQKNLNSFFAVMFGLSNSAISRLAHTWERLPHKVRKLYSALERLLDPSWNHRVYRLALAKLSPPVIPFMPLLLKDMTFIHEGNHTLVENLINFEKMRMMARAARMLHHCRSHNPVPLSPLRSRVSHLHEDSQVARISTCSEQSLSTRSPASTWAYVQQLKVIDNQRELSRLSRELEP
Outline: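 Nucleotide exchange uses 100 nM EPAC1, 250 nM RAP1B-BODIPY-GDP and 50 uM GDP, with compounds in a concentration-titration series. After 5 min at room temperature, fluorescence (480 nm ex/540 nm em) is read every 5 min for 30 min. Data are normalized to control ATA and DMSO.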

[2] = biological target: Rap guanine nucleotide exchange factor 3 (Homo sapiens) (UniProt O95398); assay: Confirmatory qHTS for agonist of cAMP-regulated guanine nucleotide exchange factor 3 (EPAC1) (AID 1645881); note: nearly all actives have a fitted effect of over 75% in size; note: potency is the fitted concentration of half-maximal effect;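 for activation: EPAC1 catalysed release of BODIPY-GDP from Rap1B seen as fluorescence loss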
[3] = biological target: Rap guanine nucleotide exchange factor 4 (Homo sapiens) (UniProt Q8WZA2); assay: Confirmatory qHTS for agonist of cAMP-regulated guanine nucleotide exchange factor 4 (EPAC2) (AID 1645884);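 note: nucleotide exchange releases bodipy-GDP from Rap1 and this lowers its fluorescence; nearly all actives have a fitted effect of over 65% in size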; note: potency is the fitted concentration of half-maximal effect
Rap guanine nucleotide exchange factor 4 (Homo sapiens), sequence (Q8WZA2 whole entry, looked up): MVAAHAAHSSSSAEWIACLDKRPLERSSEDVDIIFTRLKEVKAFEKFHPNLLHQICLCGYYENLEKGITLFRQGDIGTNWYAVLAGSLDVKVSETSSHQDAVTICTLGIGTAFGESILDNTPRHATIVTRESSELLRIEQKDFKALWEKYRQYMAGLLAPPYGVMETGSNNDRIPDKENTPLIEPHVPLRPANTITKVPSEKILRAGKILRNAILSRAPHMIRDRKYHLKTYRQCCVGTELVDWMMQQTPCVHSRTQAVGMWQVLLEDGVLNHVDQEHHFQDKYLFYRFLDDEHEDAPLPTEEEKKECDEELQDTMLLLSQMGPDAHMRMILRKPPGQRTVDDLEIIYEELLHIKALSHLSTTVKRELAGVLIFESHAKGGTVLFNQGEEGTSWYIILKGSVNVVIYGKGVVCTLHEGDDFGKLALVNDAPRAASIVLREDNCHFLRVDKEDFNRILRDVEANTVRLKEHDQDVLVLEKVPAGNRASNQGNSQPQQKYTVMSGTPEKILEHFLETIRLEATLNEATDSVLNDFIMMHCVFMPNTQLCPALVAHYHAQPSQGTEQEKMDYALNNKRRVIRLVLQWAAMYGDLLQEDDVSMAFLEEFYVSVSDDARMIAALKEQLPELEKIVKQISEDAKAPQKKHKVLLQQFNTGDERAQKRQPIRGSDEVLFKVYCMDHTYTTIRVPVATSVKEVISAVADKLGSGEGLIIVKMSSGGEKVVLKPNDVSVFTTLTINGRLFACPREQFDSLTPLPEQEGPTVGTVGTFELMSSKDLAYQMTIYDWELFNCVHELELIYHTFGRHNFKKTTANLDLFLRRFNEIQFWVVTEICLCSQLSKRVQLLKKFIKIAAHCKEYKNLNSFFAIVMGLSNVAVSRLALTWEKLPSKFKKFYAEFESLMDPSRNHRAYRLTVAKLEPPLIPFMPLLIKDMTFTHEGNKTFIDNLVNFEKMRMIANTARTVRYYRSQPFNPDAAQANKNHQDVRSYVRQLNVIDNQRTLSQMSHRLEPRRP

[4] = biological target: Rap guanine nucleotide exchange factor 4 (Homo sapiens) (UniProt Q8WZA2); assay: Confirmatory qHTS for antagonist of cAMP-regulated guanine nucleotide exchange factor 4 (EPAC2) (AID 1645885); note: nearly all actives have a fitted effect of over 25% in size; note: potency is the fitted concentration of half-maximal effect
[5] = biological target: Rap guanine nucleotide exchange factor 3 (Homo sapiens) (UniProt O95398); assay: Counterscreen qHTS for antagonist of cAMP-regulated guanine nucleotide exchange factor 3 (EPAC1) (AID 1645888);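 note: fluorescence loss as bound BODIPY-GDP is released from Rap1B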
Outline: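 Rap1B–BODIPY-GDP (250 nM) with 50 uM GDP; compounds pin-transferred to 9.74 nM–152 uM final (activator) or from 7.32 nM upwards (inhibitor). Fluorescence Ex/Em 480/540 nm read at 5 and 30 min, then after adding cAMP or buffer, at room temperature.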

Row | Compound | Potency [1] | Potency [2] | activation [3] | Potency [4] | activity change, negative = inhibition [5] | Potency [3] | Potency [5] | outcome [4]
1 | CC(=O)NCCn1c(C)cc2ccccc21 | inactive | inactive | 5.87% [at 17.1 µM, percent relative to cAMP agonist control] | inactive | -13.2% [at 30.8 µM] |  |  | 
2 | N#C/C(=C\c1ccc(O)c(O)c1)C(=O)Nc1cccc2ncccc12 | 7.57 µM (active) | inactive |  | inactive |  | inactive | inactive | 
3 | CCCCn1c(N)c(N(CCC(C)C)C(=O)Cc2ccc(S(=O)(=O)N3CCOCC3)s2)c(=O)[nH]c1=O | inactive | inactive |  | inactive |  | inactive | inactive | 
4 | O=C(Cc1c(Cl)cccc1Cl)Nc1ccncc1 | inactive | inactive | 13.7% [at 17.1 µM, percent relative to cAMP agonist control] | inactive | 2.85% [at 30.8 µM] |  |  | 
5 | COc1cc(/C=C/C(=O)OCC(=O)Nc2oc(C)c3c(C)n[nH]c(=O)c23)ccc1OC(F)F | inactive | inactive |  | inactive |  | inactive | inactive | 
6 | COc1ccc(-c2nn(-c3ccccc3)cc2/C=N/n2cnnc2)cc1OC | inactive | inactive |  | inactive |  | inactive | inactive | 
7 | CCN(CC)S(=O)(=O)c1cccc(-c2nnc(SCC(N)=O)n2C)c1 | inactive | inactive |  | inactive |  | inactive | inactive | 
8 | COc1ccc(C)cc1NC(=O)CSc1nc(=O)n(Cc2ccco2)c2c1CCC2 | 84.9 µM (active) | inactive |  | inactive |  | inactive | inactive | 
9 | Cc1cscc1-c1ccc(C(=O)Nc2c(C)cccc2C)o1 | inactive | inactive | 7.37% [at 17.1 µM, percent relative to cAMP agonist control] | inactive | -5.01% [at 30.8 µM] |  |  | 
10 | COc1cccc(CNC(=O)CCCn2nc(C)c3c(C)n(-c4ccc(C)cc4)nc3c2=O)c1OC | inactive | inactive |  | inactive |  | inactive | inactive | 
11 | O=C(N/N=C/c1ccc(F)cc1)c1cc(-c2ccco2)nc2ccccc12 | 16.9 µM (active) | inactive |  | inactive |  | inactive | inactive | 
12 | CC(C)N1CCc2c(sc(NC(=O)c3ccc(S(=O)(=O)N4CCCCC4C)cc3)c2C(N)=O)C1 (stereo not given) | 89.1 µM (active) | inactive | 4.64% [at 17.1 µM, percent relative to cAMP agonist control] | inactive | 3.44% [at 30.8 µM] |  |  | 
13 | COc1ccc(S(=O)(=O)N2CCC[C@H]2C(=O)N2CCC[C@H]2C(=O)N[C@@H](C)c2ccccc2)cc1C | inactive | inactive | 1.42% [at 17.1 µM, percent relative to cAMP agonist control] | inactive | 6.49% [at 30.8 µM] |  |  | 
14 | Oc1ccc(NCc2ccccc2OCc2ccc(Cl)cc2)cc1 | 75.7 µM (active) | inactive |  | inactive |  | inactive | inactive | 
15 | COC(=O)c1cc2sccc2n1Cc1c(C)cc(C)cc1C | inactive | inactive |  | inactive |  | inactive | inactive | 
16 | COc1ccc2ccccc2c1C(=O)/C=C\c1ccoc1 | 42.6 µM (active) | inactive |  | inactive |  | inactive | inactive | 
17 | Cc1ccc(S(=O)(=O)/N=C2/NC(=O)/C(=C/c3ccccc3)S2)cc1 | 42.6 µM (active) | inactive |  | inactive |  | inactive | inactive | 
18 | COc1cccc(C(=O)C2=NN(C(C)=O)CC2c2ccco2)c1 (stereo not given) | inactive | inactive |  | inactive |  | inactive | inactive | 
19 | CCc1ccc(/C=C2/SC(=S)N(CCCC(=O)Nc3ccccc3C(=O)O)C2=O)cc1 | 75.7 µM (active) | inactive |  | inactive |  | inactive | inactive | 
20 | CSCCC(C(=O)O)N1C(=O)c2ccc(C(=O)O)cc2C1=O (stereo not given) | inactive | inactive | 4.67% [at 17.1 µM, percent relative to cAMP agonist control] | inactive | -1.74% [at 30.8 µM] |  |  | 
21 | CC(=O)c1sc(NC(=O)c2c(F)cccc2F)nc1C | inactive | inactive |  | inactive |  | inactive | inactive | 
22 | CCOC(=O)c1c(C)nc2sc(C(N)=O)c(N)c2c1-c1ccccc1 | inactive | inactive | -0.736% [at 17.1 µM, percent relative to cAMP agonist control] | inactive | -13.8% [at 30.8 µM] |  |  | 
23 | O=C(Nc1ccccn1)c1cccc(S(=O)(=O)N2CCc3ccccc3C2)c1 | inactive | inactive |  | inactive |  | inactive | inactive | 
24 | Cc1ccc(-c2sc(-c3ccccc3)nc2CC(=O)Nc2ccccc2F)cc1 | inactive | inactive |  | inactive |  | inactive | inactive | 
25 | COc1ccc(/C=N/Nc2ccc(C(=O)O)cc2)cc1Br | inactive | inactive |  | inactive |  | inactive | inactive | 

Row | Compound | Potency [1] | Potency [2] | activation [3] | Potency [4] | activity change, negative = inhibition [5] | Potency [3] | Potency [5] | outcome [4]
26 | CCCOC(=O)c1c(-c2ccccc2)c(-c2ccccc2)nn(C)c1=O | inactive | inactive |  | inactive |  | inactive | inactive | 
27 | Cc1cccc(-n2nc(C)c(C(=O)Nc3cc(C)ccc3C)c2-n2cccc2)c1 | inactive | inactive |  | inactive |  | inactive | inactive | 
28 | Cc1ccc2c(c1)CCCN2C(=O)c1cc(C)c(C)s1 | inactive | inactive |  |  |  | inactive | inactive | inactive [at 12.7 µM]
29 | CNc1c(-n2cc(C(=O)OC)c(C(=O)OC)c2C(=O)OC)c(=O)n(C)c(=O)n1C | inactive | inactive |  | inactive |  | inactive | inactive | 
30 | Cc1ccc(C2CC(=O)Oc3cc(C)cc(C)c32)cc1 (stereo not given) | inactive | inactive |  | inactive |  | inactive | inactive | 
31 | CC1CN(C(=O)CCC(=O)NCc2cccc(Cl)c2)c2ccccc2S1 (stereo not given) | inactive | inactive |  | inactive |  | inactive | inactive | 
32 | CCCC(C(=O)Nc1ccc(C)c(S(=O)(=O)N2CCOCC2)c1)c1ccccc1 (stereo not given) | inactive | inactive | 4.3% [at 17.1 µM, percent relative to cAMP agonist control] | inactive | -29.6% [at 30.8 µM] |  |  | 
33 | CCc1ccc(Nc2n[n+](-c3ccccc3)c(-c3cc(OC)c(OC)cc3Br)s2)cc1 | inactive | inactive |  | inactive |  | inactive | inactive | 
34 | O=S1(=O)CCO[C@H]2Cc3ccccc3[C@H]2N1Cc1ccc(Cl)cc1 | inactive | inactive | -2.47% [at 17.1 µM, percent relative to cAMP agonist control] | inactive | -21.2% [at 30.8 µM] |  |  | 
35 | COc1ccc2c(c1)CC/C(=C\Nc1ccc3c(c1)OCO3)C2=O | inactive | 112 µM (active) |  | inactive |  | 100 µM (active) | inactive | 
36 | COCOCCn1cc(CN2CCS(=O)(=O)N(Cc3ccc(-c4ccc(C)cc4)cc3)C(CC(C)C)C2=O)nn1 (stereo not given) | inactive | inactive | 9.16% [at 17.1 µM, percent relative to cAMP agonist control] | inactive | 15.6% [at 30.8 µM] |  |  | 
37 | N#Cc1c(NC(=O)c2ccc(Br)o2)n(-c2ccccc2)c2nc3ccccc3nc12 | 50.1 µM (active) | inactive | 1.83% [at 17.1 µM, percent relative to cAMP agonist control] | inactive | -1.68% [at 30.8 µM] |  |  | 
38 | Cc1cc(OC(C)C(=O)NCCc2c[nH]c3ccccc23)c2c(C)cc(=O)oc2c1 (stereo not given) | inactive | inactive |  | inactive |  | inactive | inactive | 
39 | CS(=O)(=O)c1ccc2c(c1)sc1nc(=O)c(/C=C3/C=CC(=O)C(O)=C3)c(N)n12 | 3.38 µM (active) | inactive |  | inactive |  | inactive | inactive | 
40 | COc1ccc(NC(=O)c2c[nH]n3c(=O)cc(C4CCN(C(=O)OC(C)(C)C)CC4)nc23)cc1Cl | 67.5 µM (active) | inactive |  | inactive |  | inactive | inactive | 
41 | NS(=O)(=O)c1ccc(Nc2nc3ccccc3nc2NS(=O)(=O)c2cccc([N+](=O)[O-])c2)cc1 | 75.7 µM (active) | inactive |  | inactive |  | inactive | inactive | 
42 | N#Cc1c(NC(=O)c2ccccc2)sc2c1CCCCC2 | inactive | inactive | 10.4% [at 17.1 µM, percent relative to cAMP agonist control] | inactive | 2.87% [at 30.8 µM] |  |  | 
43 | CC(Sc1ccc(Cl)cc1)C(=O)NNC(=O)c1csc(N2CCOCC2)n1 (stereo not given) | inactive | inactive | 4.3% [at 17.1 µM, percent relative to cAMP agonist control] | inactive | -11.6% [at 30.8 µM] |  |  | 
44 | O=C(Nc1cccc(Cl)c1)N(Cc1nc2ccccc2c(=O)[nH]1)Cc1cccs1 | inactive | inactive | 5.3% [at 17.1 µM, percent relative to cAMP agonist control] | inactive | 2.45% [at 30.8 µM] |  |  | 
45 | COc1cc(OC)c(NC(=O)N2CCC(CN3CCOCC3)CC2)cc1Cl | inactive | inactive |  | inactive |  | inactive | inactive | 
46 | CCCCCCOC(=O)C(C#N)c1nc2ccccc2nc1N1CCOCC1 (stereo not given) | 75.7 µM (active) | inactive |  | 75.7 µM (active) |  | inactive | inactive | 
47 | O=C(NCCN1CCCC1)C(c1ccccc1)c1ccccc1 | inactive | inactive |  | inactive |  | inactive | inactive | 
48 | Cc1ccc(S(=O)(=O)N2CCN(CC(=O)Nc3ccccc3C(=O)NC3CC3)CC2)cc1 | inactive | inactive | 6.96% [at 17.1 µM, percent relative to cAMP agonist control] | inactive | -3.04% [at 30.8 µM] |  |  | 
49 | CC[C@H]1C(c2ccc(F)cc2)=NN(c2ccccc2)[C@@H]1CO | inactive | inactive | 4.16% [at 17.1 µM, percent relative to cAMP agonist control] | inactive | -6.73% [at 30.8 µM] |  |  | 
